Our source for the outcome and AC50 values is PubChem BioAssay (EPA / NIEHS).

Test [1] can be described thus: Tanguay_ZF_120hpf_PE_legacy: (Legacy) Oregon State University Tanguay Lab 120 Hour Post-fertilization zebrafish Assay for Pericardial Edema (AID 2283640). The gist of the method:
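Static waterborne exposure, 5D wild-type embryos, 28C, to 120 hpf; final DMSO 0.64% (vol/vol). Binary PE call at 120 hpf by brightfield; fitted upward vs DMSO baseline. 5uM trimethyltin chloride as positive control.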

Test [2] is described as follows: Tanguay_ZF_120hpf_SOMI_legacy: (Legacy) Oregon State University Tanguay Lab 120 Hour Post-fertilization zebrafish Assay for Somite Malformation (AID 2283647). The gist of the method:
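Binary brightfield scoring of somite defects at 120 hpf in 5D wild-type larvae; one dechorionated embryo per well, static exposure from 6 hpf, 28C, sealed and dark. Final DMSO 0.64%; trimethyltin chloride 5uM positive control.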

Test [3] in a line: Tanguay_ZF_120hpf_PFIN_legacy: (Legacy) Oregon State University Tanguay Lab 120 Hour Post-fertilization zebrafish Assay for Pectoral Fin Malformation (AID 2283648).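 Note: each larva judged yes or no for fin defect by brightfield with dead larvae skipped.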 The gist of the method: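 Dechorionated Tropical 5D wild-type zebrafish embryos, one per well, statically exposed from 6 to 120 hpf at 28C with 0.64% DMSO final. Pectoral fin malformation scored present/absent by brightfield at 120 hpf; not scored in dead embryos.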

Test [4] can be described thus: Tanguay_ZF_120hpf_CFIN_legacy: (Legacy) Oregon State University Tanguay Lab 120 Hour Post-fertilization zebrafish Assay for Caudal Fin Malformation (AID 2283649). The procedure, abridged: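 Dechorionated 5D wild-type zebrafish, static exposure 6–120 hpf, 28C, sealed and dark, 0.64% v/v DMSO final. Binary fin-malformation call at 120 hpf, brightfield; gain of signal vs DMSO baseline.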

A short description of test [5]: Tanguay_ZF_120hpf_PIG_legacy: (Legacy) Oregon State University Tanguay Lab 120 Hour Post-fertilization zebrafish Assay for Pigmentation Malformation (AID 2283650). The procedure, abridged: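 Dechorionated Tropical 5D wild-type embryos, one per well from 6 hpf, statically exposed at 28C in the dark until 120 hpf, 0.64% DMSO final. Pigmentation scored present/absent by brightfield microscopy; dead embryos not scored; fitted versus DMSO.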

The nature of test [6]: Tanguay_ZF_120hpf_CIRC_legacy: (Legacy) Oregon State University Tanguay Lab 120 Hour Post-fertilization zebrafish Assay for Circulatory Malformation (AID 2283651). The gist of the method:
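Dechorionated wild-type 5D zebrafish embryos, one per well, statically exposed from 6 to 120 hpf at 28C with 0.64% DMSO; circulatory malformation scored present/absent by brightfield microscopy at 120 hpf, dead embryos excluded.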

Test [7] in a line: Tanguay_ZF_120hpf_SWIM_legacy: (Legacy) Oregon State University Tanguay Lab 120 Hour Post-fertilization zebrafish Assay for Swim Bladder Malformation (AID 2283654).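 Note: swim bladder malformation in each larva scored yes or no under brightfield.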 The procedure, abridged:
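Dechorionated wild-type Tropical 5D zebrafish embryos, one per well from 6 hpf, were statically exposed at 28C until 120 hpf in 0.64% DMSO. Swim bladder malformation scored as present/absent by brightfield microscopy; not scored in dead larvae.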

Test [8] in a line: Tanguay_ZF_120hpf_TRUN_legacy: (Legacy) Oregon State University Tanguay Lab 120 Hour Post-fertilization zebrafish Assay for Truncated Body (AID 2283655). The gist of the method:
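Whole-embryo zebrafish screen: dechorionated 5D embryos, static exposure 6–120 hpf, 28C, sealed foil-covered plates, 0.64% DMSO. Binary truncation call; gain of signal versus DMSO baseline.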

A short description of test [9]: Tanguay_ZF_120hpf_NC_legacy: (Legacy) Oregon State University Tanguay Lab 120 Hour Post-fertilization zebrafish Assay for Notochord and Tail Malformation (AID 2283656). The gist of the method: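 Dechorionated Tropical 5D wild-type zebrafish embryos, one per well from 6 hpf, statically exposed to 120 hpf at 28C in 0.64% DMSO final. Notochord distortion scored present/absent by brightfield; dead embryos excluded.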

Test [10] has as its system Thyroperoxidase (TPO), gene 54314. The test is described as follows: CCTE_Simmons_AUR_rTPO: CCTE's Amplex UltraRed Assay for Thyroperoxidase (TPO) Inhibition, Simmons Lab (AID 2283662).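 Note: potency for loss of signal meaning inhibition of peroxidase activity.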 The gist of the method:
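Cell-free peroxidase activity assay using rat thyroid gland microsomes with excess H2O2 (300 uM) and 25 uM Amplex UltraRed. Compounds tested from 5 nM to 87.5 uM; fluorescence measured after 30 min at 37C, analysed relative to DMSO baseline.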

The nature of test [11]: CCTE_Simmons_CellTiterGLO_HEK293T: Viability Assessment in CCTE's Assays for Thyroperoxidase (TPO) Inhibition, Simmons Lab (AID 2283665).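 Note: cells exposed to compound for 24 h before readout; actives reduce ATP signal below DMSO vehicle meaning cytotoxicity.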 The procedure, abridged:
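HEK293T cells in DMEM with 1% FBS, dosed 24 h at 37C with 8 concentrations, 5 nM–87.5 uM final, 0.5% DMSO. ATP measured by CellTiter Glo luminescence; loss of signal vs DMSO, three biological replicates.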

Test [12] is described as follows: Tanguay_ZF_120hpf_TR_legacy: (Legacy) Oregon State University Tanguay Lab 120 Hour Post-fertilization zebrafish Assay for Touch Response (AID 2283667). The procedure, abridged: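 Tropical 5D wild-type zebrafish embryos statically exposed to 120 hpf at 28°C, sealed and dark-covered, 0.64% DMSO final; touch response scored as present/absent by brightfield microscopy at 120 hpf. Trimethyltin chloride 5 uM positive control; dead embryos not scored.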

Test [13] can be described thus: STM_H9_OrnithineISnorm_perc: Stemina devTOX quickPredict H9 human embryonic stem cell (hESC)-based Assay for Ornithine (ORN) Metabolite Biomarker, Normalized (AID 2283712; active = hit-call score of the fitted dose curve at least 0.9, where 1 is the maximum; inactive = score below 0.9;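 note: ornithine released into spent medium during last day measured by mass spectrometry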). The procedure, abridged: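 Undifferentiated H9 hESCs exposed 72 h with daily media and compound renewal; final 24-h conditioned medium analysed by UPLC-HRMS. Ornithine peak area normalised to spiked C13 standard and to median 0.1% DMSO control; viability by CellTiter-Fluor.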

The nature of test [14]: Tanguay_ZF_120hpf_BRAI_legacy: (Legacy) Oregon State University Tanguay Lab 120 Hour Post-fertilization zebrafish Assay for Brain Malformation (AID 2283641). The procedure, abridged: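 Read-out: binary brain morphology call at 120 hpf (brightfield), fitted in gain-of-signal direction vs DMSO. Wild-type Tropical 5D embryos, static exposure, 28C, 0.64% DMSO final; 5uM trimethyltin chloride as positive control.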

Test [15] can be described thus: CCTE_Padilla_ZF_144hpf_TERATOSCORE: (Legacy) CCTE's 144 Hour Post-fertilization zebrafish Assay Teratoscore, Padilla Lab (AID 2283679; active = hit-call score of the fitted dose curve at least 0.9, where 1 is the maximum; inactive = score below 0.9;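 note: zebrafish embryos with chorions exposed by immersion from 6-8 hpf to 5 dpf with daily renewal; teratogenicity score from eye scoring of death hatching and malformations at 144 hpf; higher score means more developmental defects relative to DMSO baseline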). The procedure, abridged: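 Larvae scored by eye at 144 hpf for death, hatching and malformations after a day in clean Hanks'. Before that, daily-renewed exposure at 80 uM (0.4% DMSO, 26C) from roughly 6-8 hpf through 5 dpf, 4 embryos per chemical.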

Read-out in test [16]: kallikrein-3 (KLK3), KLK3 (gene 354)
The test can be described thus: LTEA_HepaRG_KLK3: Life Technologies and Expression Analysis (LTEA) Assay for kallikrein-3 (KLK3) using HepaRG (AID 2283652; active = hit-call score of the fitted dose curve at least 0.9, where 1 is the maximum; inactive = score below 0.9). The conditions noted are these: mRNA level, 48 h; actives raise or lower the signal. The procedure, abridged: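 Differentiated human HepaRG cells in serum-free induction medium exposed 48 h in duplicate, eight-point half-log series from 100 uM in 0.5% DMSO. KLK3 mRNA by qRT-PCR, normalised to ACTB, GAPDH, POLR2A; bidirectional fit versus DMSO.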

Read-out in test [17]: solute carrier (SLC22A6), SLC22A6 (gene 9356)
The test can be described thus: LTEA_HepaRG_SLC22A6: Life Technologies and Expression Analysis (LTEA) Assay for solute carrier (SLC22A6) using HepaRG (AID 2283653; active = hit-call score of the fitted dose curve at least 0.9, where 1 is the maximum; inactive = score below 0.9). The conditions noted are these: mRNA level, 48 h; actives raise or lower the signal. The procedure, abridged: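 HepaRG, human liver line; 48 h chemical exposure; 8-pt half-log series from 100 uM in 0.5% DMSO, duplicate wells. Readout: TaqMan qRT-PCR of SLC22A6 mRNA, housekeeping-normalised; bidirectional curve fit vs DMSO baseline.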

Read-out in test [18]: solute carrier (SLC10A1), SLC10A1 (gene 6554)
The test can be described thus: LTEA_HepaRG_SLC10A1: Life Technologies and Expression Analysis (LTEA) Assay for solute carrier (SLC10A1) using HepaRG (AID 2283657; active = hit-call score of the fitted dose curve at least 0.9, where 1 is the maximum; inactive = score below 0.9). The following applies: mRNA level, 48 h; actives raise or lower the signal. The gist of the method:
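HepaRG cells (single lot) exposed 48 h in serum-free induction medium, 8-point half-log series from 100 uM top in 0.5% DMSO, duplicate. SLC10A1 mRNA by qRT-PCR normalised to ACTB, GAPDH, POLR2A; bidirectional fit versus DMSO.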

Read-out in test [19]: matrix metalloproteinase-1 (MMP1), MMP1 (gene 4312)
The test is described as follows: LTEA_HepaRG_MMP1: Life Technologies and Expression Analysis (LTEA) Assay for matrix metalloproteinase-1 (MMP1) using HepaRG (AID 2283658; active = hit-call score of the fitted dose curve at least 0.9, where 1 is the maximum; inactive = score below 0.9). The conditions noted are these: mRNA level, 48 h; actives raise or lower the signal. The procedure, abridged:
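MMP1 transcript read by TaqMan qRT-PCR (Fluidigm array) after 48 h chemical exposure of HepaRG cells in serum-free induction medium. Eight-point half-log series, top 100 uM, 0.5% DMSO vehicle. Bidirectional curve fit against DMSO baseline.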

Read-out in test [20]: Cytochrome P450 (CYP24A1_1), CYP24A1 (gene 1591)
The test is described as follows: LTEA_HepaRG_CYP24A1_1: Life Technologies and Expression Analysis (LTEA) Assay for Cytochrome P450 (CYP24A1_1) using HepaRG (AID 2283671; active = hit-call score of the fitted dose curve at least 0.9, where 1 is the maximum; inactive = score below 0.9). The following applies: mRNA level, 48 h; actives raise or lower the signal. The procedure, abridged:
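Differentiated human HepaRG cells in serum-free induction medium, exposed 48 h in duplicate to eight half-log concentrations from 100 uM top, 0.5% DMSO. Transcript measured by TaqMan qRT-PCR, normalised to ACTB, GAPDH, POLR2A; bidirectional fitting versus DMSO.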

Records with an inconclusive call do not appear. The source made the active and inactive calls. Rule for the calls, unless noted: active = hit-call score of the fitted dose curve at least 0.9, where 1 is the maximum; inconclusive = response in the unintended direction; inactive = score below 0.9.

On to `O=C1OC(c2ccc(O)cc2)(c2ccc(O)cc2)c2ccccc21`, for which the call in test [1], in test [2], in test [3], in [4], in test [5] and in test [6] was inactive. The compound was classed as inactive in [7], in test [8], in test [9], in [12] and in test [13]. In addition, the AC50 in [10] was 2.99 µM (active); in test [11] it was 43.8 µM (active).

In the case of `CCCCC(CC)COP(=O)(OCC(CC)CCCC)OCC(CC)CCCC` (configuration not stated), the call in test [1], in test [2], in [3], in test [4], in test [5] and in test [7] was inactive. The compound was called inactive in test [8], in [9], in test [12] and in test [13].

For the compound `COC(=O)CCC(=O)OC`, the call in test [1], in test [14], in [3], in [4], in [5] and in test [6] was inactive. Moreover, the compound was called inactive in [7], in test [8], in test [9] and in test [12].

On to `O=C(N[C@@H](c1ccccc1)[C@@H]1CCCCN1)c1cccc(C(F)(F)F)c1Cl`, for which the result in test [1], in test [2], in test [3], in [4], in [5] and in test [6] was inactive. The call in test [8], in test [9] and in test [12] was inactive. The AC50 in test [15] was 20.3 µM (active).

For the compound `CN(C)CCCN(C)CCCN(C)C`, the call in test [1], in test [2], in [3], in [4], in [5] and in [6] was inactive. Also, the compound was classed as inactive in test [7], in [9] and in [12].

`NC(=Nc1ccccc1)Nc1ccccc1`: the compound was called inactive in test [1], in test [2], in [3], in test [4], in [5] and in test [6]. The call in test [7], in test [8], in test [9], in [12] and in test [13] was inactive.

Regarding `c1ccc2occc2c1`, the compound was called inactive in test [1], in test [2], in [3], in test [4], in [5] and in test [6]. Also, the call in [7], in [8], in [9] and in test [12] was inactive.

Consider `CN(C)CCCN1c2ccccc2Sc2ccc(Cl)cc21`, for which the result in test [1], in [2], in [3], in test [4], in [5] and in test [6] was inactive. Besides, the call in test [16], in test [17], in test [7], in test [8], in [9] and in [12] was inactive. In addition, the result in [20] was inactive. In addition, the concentration at half-maximal activity (AC50) was 21 µM (active) in test [18], 84.9 µM (active) in test [19], 6.24 µM (active) in test [15] and 3.51 µM (active) in test [13].

Take `Oc1ccccc1O`: the compound was called inactive in test [1], in [2], in test [3], in test [4], in [5] and in [7]. The result in test [8], in test [9] and in [12] was inactive. Besides, the AC50 is 0.84 µM (active) in test [10], 34.4 µM (active) in test [11] and 60.1 µM (active) in [15].

As for `O=C(O)CC(O)(CC(=O)O)C(=O)O`, the compound was called inactive in [1], in test [2], in test [3], in [4], in [5] and in test [6]. For the same compound, the outcome in test [7], in test [8], in test [9] and in [12] was inactive.

As to `CN(C)C(=O)NC1(c2ccccc2)CCN(CC[C@@]2(c3ccc(F)c(F)c3)CN(C(=O)c3ccccc3)CCO2)CC1`, the outcome in [1], in test [2], in [3], in test [4], in [5] and in [6] was inactive. In addition, the result in [7], in [8], in test [9] and in test [12] was inactive.

As a reminder, the AC50 is the concentration at which the activity in the assay is half-maximal.
